Source: PubChem BioAssay
G9a block: blocks human histone lysine methyltransferase G9a. G9a H3K9 monomethylation, AlphaScreen, 2 h. Potency, µM (titrated, usually from 102 µM), usual class: inhibitors. 8.8% of 350,000 active; also: nearly all actives have a fitted effect of over 75% in size
Target sequence (Q96KQ7 913-1193 limits assumed): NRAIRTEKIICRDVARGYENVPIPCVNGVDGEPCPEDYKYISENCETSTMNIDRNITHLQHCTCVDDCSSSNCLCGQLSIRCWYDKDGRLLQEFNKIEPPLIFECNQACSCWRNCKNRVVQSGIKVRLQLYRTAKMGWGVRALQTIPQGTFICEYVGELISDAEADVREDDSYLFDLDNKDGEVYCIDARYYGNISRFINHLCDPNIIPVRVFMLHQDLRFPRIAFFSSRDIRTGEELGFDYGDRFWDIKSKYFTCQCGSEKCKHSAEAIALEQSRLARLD
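Enzyme 20 nM + cpd, 15 min RT; add b-H3K9 pep 500 nM / SAM 20 uM; 2 h RT; anti-H3K9me1 Ab 0.5 ug/mL + SA donor / anti-rabbit acceptor beads 20 ug/mL each, 10 min; AlphaScreen read.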
TDP1 inh: blocks human tyrosyl-DNA phosphodiesterase 1. Q9NUW8. Potency, µM (doses to about 130 µM), hits mostly inhibitors. 0.28% of 350,000 active. recombinant TDP1, AlphaScreen DNA substrate cleavage. AID 485290; also: nearly all actives have a fitted effect of over 40% in size
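Here, a 5' biotin and 3' phosphotyrosine-FITC DNA oligonucleotide reports Tdp1 activity: intact substrate bridges AlphaScreen beads, while cleavage leaves a 3' phosphate and drops signal. All incubations at room temperature.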
Sfp PPTase inh: blocks B. subtilis Sfp PPTase activity. Biochemical Sfp PPTase activity, qHTS. Potency, µM, actives largely listed as inhibitors. 3.5% of 310,000 active;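 also: the enzyme is Sfp with the accession as filed and its product quenches rhodamine fluorescence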
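Reaction rates are the 30-min fluorescence difference (ex 525, em 598 nm) in wells containing 15 nM Sfp, 5 uM rhodamine-CoA and 12.5 uM BHQ-2-YbbR at pH 7.6 with 10 mM MgCl2.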
BAZ2B inh: blocks human BAZ2B | Potency, µM (highest dose often 114 µM), actives largely listed as inhibitors | Q9UIF8 | 4.4% of 360,000 active | AID 504333 | AlphaScreen BAZ2B-H3K14Ac peptide displacement; also: nearly all actives have a fitted effect of over 60% in size
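Multi-concentration screen (max 110 uM) measuring displacement of acetylated histone H3 peptide from BAZ2B by AlphaScreen, using 50 nM protein, 50 nM peptide and 10 ug/mL streptavidin donor plus Ni-chelate acceptor beads.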
HP1b binding inh: blocks HP1-beta chromodomain binding to methylated histone tails; AID 540317; AlphaScreen HP1-beta / biotin-H3K9me3 peptide binding; 0.56% of 390,000 active; Potency, µM (titrated, usually from 114 µM), most hits filed as inhibitors; P83916; also: nearly all actives have a fitted effect of over 70% in size
Target sequence (P83916 whole entry, looked up): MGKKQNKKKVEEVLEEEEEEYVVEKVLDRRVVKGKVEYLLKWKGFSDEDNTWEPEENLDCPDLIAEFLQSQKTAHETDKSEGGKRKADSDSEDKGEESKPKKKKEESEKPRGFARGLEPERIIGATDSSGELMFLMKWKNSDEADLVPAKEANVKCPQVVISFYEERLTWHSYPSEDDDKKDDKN
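AlphaScreen: HP1-beta (50 nM) preformed 30 min with biotin-H3(1-18)K9me3 peptide (50 nM) in PBS pH 7.4, 0.01% Tween-20. Compound added for 30 min at RT, then streptavidin donor/nickel chelate acceptor beads (10 ug/mL) for 30 min.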
JMJD2A Tudor: inhibitors of human JMJD2A Tudor domain | AlphaScreen JMJD2A-Tudor / H3K4me3 peptide binding | Potency, µM (titrated, usually from 114 µM), hits mostly inhibitors | 4.4% of 390,000 active | O75164; also: nearly all actives have a fitted effect of over 50% in size
Hits are given with their value; [ ] = dose if it differs, or a comment. Only some compounds are listed: those with a hit (about 12% of all), similar ones and a draw of the others. Calls follow the shape of the dose curve; as a rule, active = well fitted curve in the direction sought with a large enough effect; inconclusive = small, poorly fitted or top-dose-only effect, or another doubt; inactive = no such curve, though single readings can be large; an effect the other way counts as inactive or inconclusive.

How did O=C(COC(=O)COc1ccc(Nc2ccccc2)cc1)NCc1ccco1 do in these assays?
G9a block: 50µM; TDP1 inh: inactive; Sfp PPTase inh: inactive; BAZ2B inh: 50µM; HP1b binding inh: inconclusive; JMJD2A Tudor: 56µM

Results for C/C=C/n1ccnc1CC(O)(c1ccccc1)c1ccc(C)cc1 (stereo not given) ?
HP1b binding inh: inactive; JMJD2A Tudor: inactive

Results for O=C(CN1CCN(Cc2cccc3ccccc23)CC1)NCCc1ccccc1 ?
G9a block: inactive; Sfp PPTase inh: inactive; BAZ2B inh: inactive; HP1b binding inh: inactive; JMJD2A Tudor: inactive

How did Clc1ccc(/C=N/Nc2nn[nH]n2)cc1 do in these assays?
G9a block: 10µM; TDP1 inh: inactive; Sfp PPTase inh: inactive; BAZ2B inh: inactive; HP1b binding inh: inactive; JMJD2A Tudor: inconclusive

What do the screens show for `COC(=O)C1=C(C)N(Cc2ccccc2)C(=NCc2cccc(Cl)c2)N[C@H]1c1cccc(F)c1`?
TDP1 inh: inactive; Sfp PPTase inh: 56µM; BAZ2B inh: inactive; HP1b binding inh: inactive; JMJD2A Tudor: inactive

What do the screens show for `Cc1c(CNCCC2=CCCCC2)c(C(=O)O)c(C)n1Cc1ccccc1`?
G9a block: 50µM; TDP1 inh: inactive; Sfp PPTase inh: inactive; BAZ2B inh: inactive; HP1b binding inh: inactive; JMJD2A Tudor: inactive

How did CCCNS(=O)(=O)c1ccc2nc(NC(=O)c3ccc(F)cc3)sc2c1 do in these assays?
G9a block: 1.4µM; TDP1 inh: inactive; BAZ2B inh: inactive; HP1b binding inh: inconclusive; JMJD2A Tudor: 50µM

How did Cc1ccc(NC(=O)CSc2nc3nc(C)c(Br)cc3[nH]2)cc1F do in these assays?
G9a block: inactive; TDP1 inh: inactive; Sfp PPTase inh: inactive; BAZ2B inh: inactive; HP1b binding inh: inactive; JMJD2A Tudor: inactive

Results for O=[N+]([O-])c1ccc(-c2cc(-c3ccncc3)nc3ccc4ccccc4c23)cc1 ?
G9a block: 44.7µM; TDP1 inh: inactive; Sfp PPTase inh: inactive; BAZ2B inh: inconclusive; HP1b binding inh: inactive; JMJD2A Tudor: inactive

How did CC(C)c1ccc2oc(-c3ccc(NC(=O)c4ncn[nH]4)cc3)nc2c1 do in these assays?
G9a block: inactive[12.7 µM]; TDP1 inh: inactive; Sfp PPTase inh: inactive; BAZ2B inh: 35µM; HP1b binding inh: inactive; JMJD2A Tudor: 40µM

What do the screens show for `COc1ccc(/C=N/N=C2/NC(=O)C(CC(=O)NC(C)C)S2)cc1` (stereo not given)?
G9a block: inactive; TDP1 inh: inactive; Sfp PPTase inh: inactive; BAZ2B inh: inactive; HP1b binding inh: inactive; JMJD2A Tudor: inactive

Results for COc1cccc(C(=O)Nc2ccc3nc(SCc4ccc(C)cc4)sc3c2)c1 ?
G9a block: inactive; TDP1 inh: inactive; BAZ2B inh: inactive; HP1b binding inh: inactive; JMJD2A Tudor: inactive

Results for N#CN1CCC(N[S+](=O)([O-])c2cccc(F)c2)CC1 ?
TDP1 inh: inactive; JMJD2A Tudor: inactive

How did O=C(NCCc1nc2ccccc2[nH]1)/C(=C/c1ccco1)NC(=O)c1ccc(Br)cc1 do in these assays?
G9a block: 70.8µM; TDP1 inh: inactive; Sfp PPTase inh: inconclusive; BAZ2B inh: inactive; HP1b binding inh: inactive; JMJD2A Tudor: inactive

What do the screens show for `O=[N+]([O-])c1cccc2c3c([nH]c12)CCCC3`?
G9a block: 8.91µM; Sfp PPTase inh: inactive; BAZ2B inh: inconclusive; HP1b binding inh: inconclusive; JMJD2A Tudor: inactive

What do the screens show for `ONC(=Nc1ccccc1)c1ccc(Cl)cc1`?
G9a block: inactive; TDP1 inh: inactive; Sfp PPTase inh: inactive; BAZ2B inh: inactive; HP1b binding inh: inactive; JMJD2A Tudor: inactive

How did CC(=O)N1N=C(c2ccccc2)CC1c1ccc(F)cc1 (stereo not given) do in these assays?
G9a block: inactive[0.501 µM]; Sfp PPTase inh: inactive; BAZ2B inh: inactive; HP1b binding inh: inactive; JMJD2A Tudor: inactive

How did Cc1ccc(NC(=O)CN(C)C2CCCCC2)cc1Br do in these assays?
G9a block: inactive[0.501 µM]; TDP1 inh: inactive; Sfp PPTase inh: 56.2µM; BAZ2B inh: 50.1µM; HP1b binding inh: inconclusive; JMJD2A Tudor: 17.8µM

Results for CCS(=O)(=O)c1c(S(=O)(=O)CC)c2cc(C(C)(C)C)ccn2c1C(=O)c1ccc(F)cc1 ?
G9a block: inactive; BAZ2B inh: inactive; HP1b binding inh: inactive; JMJD2A Tudor: inactive
